Each molecule was assayed on Pseudomonas aeruginosa PA14 wild type (assay: respiration area under curve with compound as sole nitrogen source, 24 h (OmniLog AUC (arbitrary units)); higher = more respiration / better utilisation as nitrogen source, active = 2000 or more).
Method: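 Biolog Phenotype MicroArray plates PM6-PM8: each di/tripeptide is the sole nitrogen source (IF-0 medium with succinate/ferric citrate and dye mix A). Tetrazolium reduction was read in the OmniLog every 15 min for 24 h at 37°C and summarised as area under the respiration curve (arbitrary units). The paper counts values below 2000 as no respiration and above 8000 as solid respiration. Replicate datasets are averaged.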

SMILES	respiration area under curve
N[C@@H](Cc1ccccc1)C(=O)N[C@@H](CO)C(=O)O (plate: PM7)	7630 (active)
C[C@H](NC(=O)CCN)C(=O)O (plate: PM8)	6440 (active)
CC(C)CC(N)C(=O)NC(Cc1c[nH]c2ccccc12)C(=O)O (stereo not given) (plate: PM7)	8750 (active)
N[C@@H](Cc1ccccc1)C(=O)N[C@@H](CCC(=O)O)C(=O)O (plate: PM8)	2920 (active)
CC(C)C[C@H](N)C(=O)N[C@@H](Cc1ccccc1)C(=O)O (plate: PM6)	6750 (active)
C[C@@H](O)[C@H](NC(=O)CN)C(=O)O (plate: PM6)	5430 (active)
O=C(O)CC[C@H](NC(=O)[C@@H]1CCCN1)C(=O)O (plate: PM8)	7660 (active)
NC(=O)CC[C@H](N)C(=O)NCC(=O)O (plate: PM6)	7270 (active)
N[C@@H](Cc1ccc(O)cc1)C(=O)N[C@@H](Cc1ccc(O)cc1)C(=O)O (plate: PM7)	7080 (active)
CSCCC(N)C(=O)NC(CCCN=C(N)N)C(=O)O (stereo not given) (plate: PM7)	14600 (active)
CC(C)[C@H](N)C(=O)N1CCC[C@H]1C(=O)O (plate: PM8)	12700 (active)
CC[C@H](C)[C@H](N)C(=O)N[C@@H](CCSC)C(=O)O (plate: PM6)	1290 (inactive)
N[C@@H](CC(=O)O)C(=O)NCC(=O)O (plate: PM8)	4290 (active)
CC[C@H](C)[C@H](NC(=O)[C@@H]1CCCN1)C(=O)O (plate: PM8)	7540 (active)
CSCC[C@H](N)C(=O)NCC(=O)O (plate: PM7)	5050 (active)
CSCC[C@H](NC(=O)[C@@H](N)Cc1ccccc1)C(=O)O (plate: PM8)	1220 (inactive)
C[C@H](N)C(=O)N[C@@H](C)C(=O)N[C@@H](C)C(=O)O (plate: PM8)	10400 (active)
NC(=O)CC[C@H](NC(=O)[C@@H](N)CO)C(=O)O (plate: PM8)	9860 (active)
CC(C)[C@H](NC(=O)[C@@H](N)Cc1ccc(O)cc1)C(=O)O (plate: PM8)	7430 (active)
C[C@@H](O)[C@H](N)C(=O)N[C@@H](CC(=O)O)C(=O)O (plate: PM8)	5680 (active)

SMILES	respiration area under curve
N[C@@H](Cc1ccc(O)cc1)C(=O)N[C@@H](Cc1ccccc1)C(=O)O (plate: PM7)	6680 (active)
C[C@H](NC(=O)[C@@H](N)Cc1ccc(O)cc1)C(=O)O (plate: PM7)	11200 (active)
CSCC[C@H](NC(=O)[C@@H](N)[C@@H](C)O)C(=O)O (plate: PM7)	4960 (active)
CC(C)C[C@H](NC(=O)CN)C(=O)O (plate: PM6)	1880 (inactive)
CC(C)[C@H](NC(=O)[C@H](C)N)C(=O)O (plate: PM8)	9240 (active)
C[C@@H](N)C(=O)NCC(=O)O (plate: PM8)	6030 (active)
NCC(=O)NCC(=O)O (plate: PM6)	3270 (active)
CC(C)C[C@H](NC(=O)[C@@H](N)Cc1ccc(O)cc1)C(=O)O (plate: PM7)	7880 (active)
N[C@@H](Cc1ccccc1)C(=O)N[C@@H](CC(=O)O)C(=O)O (plate: PM8)	2860 (active)
C[C@H](NC(=O)[C@@H](N)CCC(=O)O)C(=O)O (plate: PM8)	9190 (active)
C[C@H](N)C(=O)N[C@@H](CO)C(=O)O (plate: PM6)	9550 (active)
NC(=O)CC[C@H](N)C(=O)N[C@@H](CCC(=O)O)C(=O)O (plate: PM8)	9650 (active)
NC(=O)CC[C@H](NC(=O)[C@@H](N)Cc1ccc(O)cc1)C(=O)O (plate: PM7)	13000 (active)
CC(C)[C@H](N)C(=O)N[C@@H](CCC(=O)O)C(=O)O (plate: PM8)	5380 (active)
O=C(O)[C@H](Cc1c[nH]c2ccccc12)NC(=O)[C@@H]1CCCN1 (plate: PM8)	1260 (inactive)
CC[C@H](C)[C@H](N)C(=O)N[C@@H](CO)C(=O)O (plate: PM6)	6110 (active)
N[C@@H](CCC(=O)O)C(=O)N[C@@H](CC(=O)O)C(=O)O (plate: PM6)	12 (inactive)
CC[C@H](C)[C@H](NC(=O)[C@@H](N)C(C)C)C(=O)O (plate: PM7)	9390 (active)
CC(C)[C@H](N)C(=O)N[C@@H](Cc1ccc(O)cc1)C(=O)O (plate: PM7)	8020 (active)
NCC(=O)N1CCC[C@H]1C(=O)O (plate: PM6)	9130 (active)

From the supplement of paper PMC4206461
